Measurements as given in PubChem BioAssay.
Entries with a potency or affinity are not part of this list. Activity calls are given as the source filed them. How the calls were made is not given here.

Assay: A2780 cell killing – plate reader, dry powder samples, cytotoxicity control, dose response (AID 743046)
Conditions: A2780 ovarian cancer cytotoxicity; series mostly up to 35 µM

| Structure (SMILES) | outcome |
| --- | --- |
| O=C(Nc1ccc(C(F)(F)F)cc1)Nc1ccc2c(c1)[C@@H]1C[C@H](CC(=O)N3CCc4ccccc4C3)O[C@H](CO)[C@@H]1O2 | inactive |
| CC(C)NC(=O)N(C)C[C@H]1OCCCC[C@@H](C)Oc2ccc(NC(=O)Nc3ccc(C(F)(F)F)cc3)cc2C(=O)N([C@@H](C)CO)C[C@H]1C | inactive |
| COc1cccc(C#Cc2ccc3c(c2)O[C@@H](CN(C)C(=O)c2ccccn2)[C@H](C)CN([C@@H](C)CO)S3(=O)=O)c1 | inactive |
| C[C@@H]1CCCCO[C@@H](CN(C)C(=O)Nc2ccc(C(F)(F)F)cc2)[C@H](C)CN([C@H](C)CO)C(=O)c2cc(NS(=O)(=O)c3ccc(Cl)cc3)ccc2O1 | inactive |
| C[C@@H]1CCCCO[C@@H](CN(C)S(=O)(=O)c2ccc(F)cc2)[C@H](C)CN([C@H](C)CO)C(=O)c2cc(NS(=O)(=O)c3ccc(Cl)cc3)ccc2O1 | inactive |
| CC(C)CC1NC(=S)N(Cc2ccccc2)C1=O (centres undefined) | inactive |
| CC(C)CC#Cc1ccc2c(c1)O[C@H](CN(C)S(=O)(=O)c1ccc(F)cc1)[C@@H](C)CN([C@@H](C)CO)S2(=O)=O | inactive |
| C[C@@H]1CCCCO[C@H](CN(C)CC2CCCCC2)[C@H](C)CN([C@@H](C)CO)C(=O)c2cc(NC(=O)Nc3ccccc3)ccc2O1 | inactive |
| C[C@H]1CCCCO[C@H](CN(C)Cc2ccc(C(F)(F)F)cc2)[C@@H](C)CN([C@@H](C)CO)C(=O)c2cc(NS(=O)(=O)c3cccs3)ccc2O1 | inactive |
| C[C@@H]1CCCCO[C@H](CN(C)C(=O)Nc2ccc(C(F)(F)F)cc2)[C@@H](C)CN([C@@H](C)CO)C(=O)c2cc(NC(=O)Nc3ccc(C(F)(F)F)cc3)ccc2O1 | inactive |
| COc1cccc(S(=O)(=O)N2CCCCN3[C@@H](CO)[C@@H](c4ccc(C#CCC(C)C)cc4)[C@@H]3C2)c1 | inactive |
| C[C@H]1CCCCO[C@@H](CN(C)Cc2ccc3c(c2)OCO3)[C@@H](C)CN([C@@H](C)CO)C(=O)c2cc(NC(=O)Nc3ccc(F)cc3)ccc2O1 | inactive |
| Cc1ccc(S(=O)(=O)Nc2ccc3c(c2)C(=O)N([C@H](C)CO)C[C@@H](C)[C@H](CN(C)Cc2ccc(Cl)c(Cl)c2)OCCCC[C@H](C)O3)cc1 | inactive |
| C[C@@H]1CN([C@H](C)CO)S(=O)(=O)c2ccc(-c3ccc(C#N)cc3)cc2O[C@@H]1CN(C)Cc1cccc(F)c1 | inactive |
| C[C@H]1CN([C@@H](C)CO)C(=O)Cc2cc(NC(=O)NC3CCCCC3)ccc2O[C@H]1CN(C)Cc1ccc(-c2ccccc2)cc1 | inactive |
| O=C(Nc1ccc(F)cc1)N1CC(=O)N2[C@@H](CO)[C@@H](c3ccc(C#Cc4ccc(F)cc4)cc3)[C@@H]2C1 | inactive |
| Cc1ccc(S(=O)(=O)N(C)C[C@H]2Oc3cc(C#Cc4ccncc4)ccc3S(=O)(=O)N([C@H](C)CO)C[C@H]2C)cc1 | inactive |
| O=C(Cc1ccccc1)N1CC[C@H]2[C@H](CO)Nc3ccc(C4=CCCCC4)cc3[C@H]21 | inactive |
| Cc1noc(C)c1S(=O)(=O)Nc1ccc2c(c1)C(=O)N([C@H](C)CO)C[C@@H](C)[C@H](CN(C)C(=O)Nc1ccc(C(F)(F)F)cc1)OCCCC[C@@H](C)O2 | inactive |
| C[C@@H]1CN([C@H](C)CO)C(=O)c2cc(NC(=O)Cc3ccccc3)ccc2O[C@@H](C)CCCCO[C@@H]1CN(C)Cc1ccc(C(F)(F)F)cc1 | inactive |
| C[C@H](CO)N1C[C@H](C)[C@@H](CN(C)S(=O)(=O)c2cccc(F)c2)OCc2ccccc2-c2c(n(C)c3ccccc23)C1=O | inactive |
| C[C@@H]1CN([C@@H](C)CO)C(=O)Cc2cc(NC(=O)Cc3cn(C)c4ccccc34)ccc2O[C@H]1CN(C)Cc1ccc(Oc2ccccc2)cc1 | inactive |
| C[C@H]1CCCCO[C@H](CN(C)C(=O)C2CCCCC2)[C@@H](C)CN([C@@H](C)CO)C(=O)c2cc(NS(=O)(=O)c3ccc(Cl)cc3)ccc2O1 | inactive |
| C[C@@H]1CN([C@H](C)CO)C(=O)c2cc(NC(=O)Nc3ccc(F)cc3)ccc2O[C@@H](C)CCCCO[C@@H]1CN(C)Cc1ccc(Cl)c(Cl)c1 | inactive |
| C[C@@H]1CN([C@H](C)CO)C(=O)c2cc(NC(=O)Nc3cccc4ccccc34)ccc2O[C@@H]1CN(C)C(=O)Nc1cccc2ccccc12 | inactive |
| C[C@@H]1CCCCO[C@H](CN(C)Cc2ccc(C(F)(F)F)cc2)[C@H](C)CN([C@H](C)CO)C(=O)c2cc(NC(=O)c3ccccc3)ccc2O1 | inactive |
| Cc1ccccc1-c1ccc2c(c1)O[C@H](CN(C)C(=O)Nc1ccc(C(F)(F)F)cc1)[C@@H](C)CN([C@H](C)CO)S2(=O)=O | inactive |
| COc1ccccc1C#Cc1ccc2c(c1)O[C@@H](CN(C)Cc1cncnc1)[C@H](C)CN([C@H](C)CO)S2(=O)=O | inactive |
| C[C@@H]1CN([C@H](C)CO)S(=O)(=O)c2ccc(C#CC3CCCC3)cc2O[C@H]1CN(C)Cc1cccnc1 | inactive |
